Data: PubChem BioAssay (NCATS)
Inconclusive results are not listed. Active and inactive are the calls of the source. Unless noted, calls follow the shape of the dose curve; as a rule, active = well fitted curve in the direction sought with a large enough effect; inconclusive = small, poorly fitted or top-dose-only effect, or another doubt; inactive = no such curve, though single readings can be large; an effect the other way counts as inactive or inconclusive.

Assays:
[1] = P-glycoprotein substrates identified in KB-8-5-11 adenocarcinoma cell line, qHTS therapeutic library screen (AID 1346987); also: nearly all actives have a fitted effect of over 65% in size; also: potency is read from the fitted curve at half-maximal effect
Method in brief: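 Steps: plate 500 KB-8-5-11 cells/well in DMEM + 10% FCS (colchicine removed); pin compounds in dose-response; incubate 72 h, 37 degree C, 5% CO2; add CellTiter-Glo, 5 min; read luminescence.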

[2] = target: Catechol O-methyltransferase (Homo sapiens) (UniProt P21964); experiment: Confirmatory Screen for Target Class Profiling of Small Molecule Inhibitors of Methyltransferases (AID 1745852; calls by dose curve; as to activity change, negative = inhibition: % is scaled to controls: 0 for no effect and ±100 for the full control effect); conditions: MTase-Glo luminescence, SAH detection, recombinant enzyme; measured here: COMT max response; stronger effect = lower value
Catechol O-methyltransferase (Homo sapiens), sequence (P21964 whole entry, looked up): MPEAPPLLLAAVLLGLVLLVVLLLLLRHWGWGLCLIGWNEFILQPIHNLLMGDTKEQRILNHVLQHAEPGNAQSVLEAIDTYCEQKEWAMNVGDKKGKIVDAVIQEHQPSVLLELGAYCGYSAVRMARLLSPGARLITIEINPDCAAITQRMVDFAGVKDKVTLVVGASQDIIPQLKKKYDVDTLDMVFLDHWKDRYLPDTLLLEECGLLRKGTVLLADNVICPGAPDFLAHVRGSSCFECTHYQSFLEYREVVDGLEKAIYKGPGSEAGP

[3] = target: Guanidinoacetate N-methyltransferase (Homo sapiens) (UniProt Q14353); experiment: as above; conditions: activity change, negative = inhibition: at 57.3 µM (top of the series) unless noted
[4] = target: Nicotinamide N-methyltransferase (Homo sapiens) (UniProt P40261); experiment: as above; conditions: MTase-Glo luminescence, SAH detection, recombinant enzyme; measured here: NNMT max response; stronger effect = lower value
Nicotinamide N-methyltransferase (Homo sapiens), sequence (P40261 whole entry, looked up): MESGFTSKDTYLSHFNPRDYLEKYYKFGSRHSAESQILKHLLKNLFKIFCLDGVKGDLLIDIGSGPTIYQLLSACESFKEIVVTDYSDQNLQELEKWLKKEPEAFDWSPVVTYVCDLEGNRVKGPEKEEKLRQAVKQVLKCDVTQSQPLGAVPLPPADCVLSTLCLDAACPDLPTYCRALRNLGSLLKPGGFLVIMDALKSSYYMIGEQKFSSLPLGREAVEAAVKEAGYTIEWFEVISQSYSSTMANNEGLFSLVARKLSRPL

[5] = target: Phenylethanolamine N-methyltransferase (Homo sapiens) (UniProt P11086); experiment: as above; conditions: MTase-Glo luminescence, SAH detection, recombinant enzyme; measured here: PNMT max response; stronger effect = lower value
Phenylethanolamine N-methyltransferase (Homo sapiens), sequence (P11086 whole entry, looked up, the tested form may be a part): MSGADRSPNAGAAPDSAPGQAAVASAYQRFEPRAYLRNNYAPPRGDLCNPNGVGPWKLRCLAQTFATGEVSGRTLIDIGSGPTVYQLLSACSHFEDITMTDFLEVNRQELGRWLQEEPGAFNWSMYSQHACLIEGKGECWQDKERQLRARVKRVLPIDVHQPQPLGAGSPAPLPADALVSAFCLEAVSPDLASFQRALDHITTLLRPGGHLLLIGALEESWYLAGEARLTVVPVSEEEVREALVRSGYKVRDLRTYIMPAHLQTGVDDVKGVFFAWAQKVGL

[6] = Primary qHTS for inhibitors of nuclear receptor binding SET domain protein 2 (NSD2) in an isogenic RCH-ACV NSD2 p.E1099K mutant (9B) (AID 1645876); also: potency is read from the fitted curve at half-maximal effect; nearly all actives have a fitted effect of over 70% in size
[7] = Primary qHTS for inhibitors of nuclear receptor binding SET domain protein 2 (NSD2) in an RCH-ACV wild type WT cells (2C) (AID 1645877); also: nearly all actives have a fitted effect of over 70% in size; also: potency is read from the fitted curve at half-maximal effect
[8] = target: Glutathione peroxidase 1 (Homo sapiens) (UniProt P07203); experiment: Primary qHTS Assay for Inhibitors of Recombinant Selenoprotein Glutathione Peroxidase 1 (GPX1) (AID 1845191); also: nearly all actives have a fitted effect of over 65% in size
Glutathione peroxidase 1 (Homo sapiens), sequence (P07203 whole entry, looked up): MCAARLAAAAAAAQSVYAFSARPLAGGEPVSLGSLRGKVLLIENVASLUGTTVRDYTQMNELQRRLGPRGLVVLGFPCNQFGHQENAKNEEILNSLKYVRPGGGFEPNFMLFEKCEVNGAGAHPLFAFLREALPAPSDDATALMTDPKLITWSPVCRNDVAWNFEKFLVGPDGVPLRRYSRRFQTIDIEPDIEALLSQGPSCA
Method in brief: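 10 nM GPX1 + cpd, 30 min RT; start w/ 1 mM GSH, 0.5 mM cumene hydroperoxide, 0.5 mM NADPH, 100 nM GR, 0.01% BSA; buffer 50 mM Tris-HCl pH 7.5, 2 mM EDTA, 150 mM NaCl; Fl 340/450, 0 & 15 min.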

[9] = target: Phospholipid hydroperoxide glutathione peroxidase GPX4 (Homo sapiens) (UniProt P36969); experiment: Primary qHTS Assay for Inhibitors of Recombinant Selenoprotein Glutathione Peroxidase 4 (GPX4) (AID 1845192); conditions: outcome: dose series up to 50 µM unless noted; also: % is scaled to controls: 0 for no effect and ±100 for the full control effect; nearly all actives have a fitted effect of over 65% in size
Phospholipid hydroperoxide glutathione peroxidase GPX4 (Homo sapiens), sequence (P36969 whole entry, looked up): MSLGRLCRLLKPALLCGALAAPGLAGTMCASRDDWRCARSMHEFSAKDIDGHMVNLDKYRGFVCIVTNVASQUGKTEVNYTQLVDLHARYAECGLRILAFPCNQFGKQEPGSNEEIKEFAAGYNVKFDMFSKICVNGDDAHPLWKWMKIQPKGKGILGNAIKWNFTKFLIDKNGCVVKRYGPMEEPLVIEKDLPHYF
Method in brief: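 NADPH consumption, followed by fluorescence at 340/450 nm between 0 and 15 min, reports GPX4 activity via coupled glutathione reductase (100 nM). Enzyme 200 nM was pre-exposed to compound 30 min; 0.5 mM cumene hydroperoxide and 1 mM GSH served as substrates.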

[10] = qHTS drug screen for cell cycle checkpoint inhibitors in PARPi-resistant BRCA-mutant ovarian cancer cell lines. (AID 1963452; calls by dose curve); conditions: PEO1/OlaR viability, CellTiter-Glo luminescence, 96 h, stronger effect = lower value
Method in brief: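 PEO1, PEO4 and PEO1/OlaR ovarian cancer cells, 600 per well, exposed 96 h at 37C to a dilution series. Viability read by CellTiter-Glo luminescence, normalized to DMSO and empty wells; activity summarized as Z-AUC.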

## O=C1NC(=O)/C(=C\c2ccc3c(c2)OC(F)(F)O3)S1
[1]
  Potency: inactive
[2]
  activity: -3.87%
[3]
  activity change, negative = inhibition: -2.97%
[4]
  activity: -7.77%
[5]
  activity: -2.73%

## Cc1c[nH]c(/C=C2\C(=O)Nc3ccccc32)c1CCC(=O)O
[1]
  Potency: inactive
[6]
  Potency: 14.8 µM (active)
[7]
  Potency: 18.6 µM (active)
[8]
  Potency: inactive
[9]
  Potency: inactive
[10]
  Z-AUC: 1.24 (inactive)
[10]; measured here: PEO1 parental Z-AUC
  Z-AUC: 1.05
[10]; measured here: PEO4 Z-AUC
  Z-AUC: 1.31

## CCCCCCCCCCC(O)C1C=CC2C(=O)N(c3ccccc3)C(=O)C2N1Nc1ccc([N+](=O)[O-])cc1 (stereo unspecified)
[1]
  Potency: inactive
[8]
  Potency: inactive

## CC(C)n1nc(Cc2cccc3ccccc23)c2c(N)ncnc21
[1]
  Potency: 18.4 µM (active)
[2]
  activity: -11.5%
[3]
  activity change, negative = inhibition: -6.43%
[4]
  activity: -28.9%
[5]
  activity: -57.3%
[8]
  Potency: inactive

## N#Cc1cccc(CN2CCC(N(Cc3cccnc3)C(=O)Nc3ccccc3-c3ccccc3)CC2)c1
[1]
  Potency: inactive
[8]
  Potency: inactive

## C[n+]1cc(NC(=O)c2cccc(C(=O)Nc3cc4ccccc4[n+](C)c3)n2)cc2ccccc21
[1]
  Potency: inactive
[7]
  Potency: inactive
[8]
  Potency: inactive
